Most compounds without a hit are left out; they make up all but 4.8% or so of the library.
TGFb SMAD3 inh: TGF-b pathway inhibition. Potency, µM (top dose mostly 46.1 µM), inactives show at the highest dose activity, negative = inhibition, usual class: inhibitors. 410,000 compounds, 1.2% hits. AID 588855. HepG2 CAGA-GFP TGF-b/SMAD3 reporter, GFP fluorescence, 18 h; TGF-beta stimulated, 500 pg/mL final; further: potency means the concentration at half of the fitted maximal effect; on the % scale 0 is the no-effect control and ±100 the full control effect; nearly all actives have a fitted effect of over 65% in size
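GFP signal (ex488/em500-530) from TGF-beta-stimulated HEPG2 CAGA-GFP cells, 500 pg/mL final, 18 h at 37 degrees C in DMEM plus 1% FBS, normalized to unstimulated and DMSO-stimulated controls.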
ATXN2 expr inh: reduces ATXN2 reporter expression in HEK-293 cells; 360,000 compounds, 0.72% hits; HEK-293 ATXN2-luciferase reporter, luminescence, 24 h; Potency, µM (top dose mostly 57 µM), for the others: at the highest dose activity change, negative = inhibition, usual class: inhibitors; further: potency means the concentration at half of the fitted maximal effect; on the % scale 0 is the no-effect control and ±100 the full control effect; nearly all actives have a fitted effect of over 55% in size
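ATXN2-luciferase reporter cells (luciferase flanked by upstream and downstream ATXN2 gene portions) were treated 24 h at 37 °C with compounds at up to 57 uM. SteadyGlo luminescence gave expression; GF-AFC fluorescence gave viability.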
ATXN viability: cell viability loss in ATXN counter-screen; AID 651635; Potency, µM (series often up to 56.7 µM), most hits filed as cytotoxic; S2 cells (HEK-293 line with an ATXN2-luciferase reporter) viability, CellTiter-Fluor protease fluorescence, 24 h; 400,000 compounds, 0.49% hits; further: potency means the concentration at half of the fitted maximal effect; nearly all actives have a fitted effect of over 40% in size
D3 ag: activates the human D3 dopamine receptor. 410,000 compounds, 0.58% hits. max activation, %. D3R DiscoveRx beta-arrestin cells, luminescence, 90 min; in the data active means max activation above about 30%; further: 0% is about no effect
Target sequence (P35462 whole entry, looked up): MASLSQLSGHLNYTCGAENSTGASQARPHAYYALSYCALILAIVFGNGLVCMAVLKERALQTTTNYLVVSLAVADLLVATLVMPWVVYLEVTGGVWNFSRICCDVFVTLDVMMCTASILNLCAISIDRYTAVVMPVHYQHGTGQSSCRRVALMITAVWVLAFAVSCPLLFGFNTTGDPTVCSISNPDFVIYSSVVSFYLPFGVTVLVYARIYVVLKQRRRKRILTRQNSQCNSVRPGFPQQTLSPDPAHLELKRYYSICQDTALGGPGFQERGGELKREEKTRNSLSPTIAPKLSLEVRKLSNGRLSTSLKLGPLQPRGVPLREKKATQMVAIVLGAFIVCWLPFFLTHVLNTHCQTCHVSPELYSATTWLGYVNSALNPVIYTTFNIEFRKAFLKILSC
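Agonist mode: compounds and dopamine controls were applied to plated cells for 90 min at 37 degrees C after an overnight attachment at 1500 cells/well. Luminescent read-out followed 30 - 60 minutes at room temperature with DiscoveRx detection reagent.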
DRD3 antagonist: D3 dopamine receptor (human) antagonism; D3R cells, DiscoveRx beta-arrestin luminescence, antagonist mode; active compounds read low; max response, negative = inhibition, %; 360,000 compounds, 2.5% hits; AID 652054; in the data active means max response below about -50%; inconclusive means no clear call, values can overlap the other calls; further: on the % scale 0 is the no-effect control and ±100 the full control effect
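Cells expressing the human receptor were seeded at 1500 cells/well, incubated overnight at 37 degrees C in 5% CO2, then exposed to library compounds with dopamine controls for 90 minutes at 37 degrees C before luminescent detection.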
HepG2 viability: HepG2 cytotoxicity, counter-screen for TGF-b inhibitors; HepG2 CAGA-GFP viability, ATP luminescence, 18 h; Potency, µM (highest dose often 46.1 µM), inactives show at the highest dose activity change, negative = cytotoxicity, most hits filed as cytotoxic; 410,000 compounds, 0.76% hits; AID 588856; further: potency means the concentration at half of the fitted maximal effect
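HepG2 CAGA-GFP cells (1000/well, DMEM with 1% FBS) received compound, then TGF-beta at 500 pg/mL final, and were incubated 18 hours at 37 degrees C. Viability was read by CellTiter-Glo luminescence. Media-only wells were set as complete cell-killing and DMSO as no toxicity.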
* = called active by the depositor; i = inactive; ? = inconclusive; · = no result shown; [ ] = another dose, or the depositor's remark. Unless noted, the call rests on the fitted dose curve; in most records, active means well fitted curve in the direction sought with a large enough effect; inconclusive means small, poorly fitted or top-dose-only effect, or another doubt; inactive means no such curve, though single readings can be large; an effect the other way counts as inactive or inconclusive.

SMILES	TGFb SMAD3 inh	ATXN2 expr inh	ATXN viability	D3 ag	DRD3 antagonist	HepG2 viability
COc1ccc(N(C)C(=O)c2cn(C3CCCCC3)c(=O)c3c2c2ccccc2n3C)cc1	?	·	·	6	·	-25%
CNc1nc(SCc2ccc(C)cc2)nc2c1CCCC2	16µM*	-12%	i	-10	29	-4%
CCOC(=O)c1ccc(NC(=S)N(CCN2CCCCCC2)Cc2cccs2)cc1	6%	-13%	i	-16	-75*	-2%
CCNc1ccc(/C=C/c2ccnc3ccccc23)cc1	0%	·	·	·	·	-24%
CCn1ccc(C(=O)Nc2cccc(Cl)c2)n1	3%	0%	i	13	-7	-14%
CC(C)N(CC(=O)Nc1ccc(Cl)cc1C(F)(F)F)C(=O)CCl	?	19µM*	?	2	-3	-41%
O=C(N/N=C/c1ccc[nH]1)c1ccc(O)cc1	7%	18%	i	17	15	-3%
COc1ccc(/C=N/NC(=S)Nc2cc(C(F)(F)F)ccc2Cl)cc1	9%	-26%	i	8	7	0.63µM*
O=C(CN1C2CCCC1CC(NC(=O)C1CCCCC1)C2)NCc1ccc(F)cc1 (configuration not stated)	-16%	·	i	-2	2	0%
CC1CCN(CCOc2cccc(Br)c2)CC1	2%	?	i	3	-75*	-11%
COc1ccc(C(c2nnnn2-c2c(C)cccc2C)N2CCN(C/C=C/c3ccccc3)CC2)cc1 (configuration not stated)	-24%	15%	i	-16	-87*	-14%
CC(C)[C@H](O)C(=O)N[C@@H](C)C(=O)N[C@@H]1C(=O)N(C)CCc2ccccc21	·	23%	·	·	·	·
O=C1C=C(Nc2ccc(O)cc2)C(=O)c2ccccc21	10µM*	-25%	?	-7	-14	11µM*
Cc1cc(N2CCCC2)c(F)cc1/C=C\[N+](=O)[O-]	11µM*	1%[11.3 µM]	·	-2	-7	-44%
Oc1ccc(NC(=S)N=Nc2c(O)[nH]c3ccc(Br)cc23)cc1	?	?	?	-12	-24	22µM*
CC(NCc1ccc(OCc2ccc(Cl)cc2)cc1)C(O)c1ccccc1 (configuration not stated)	14µM*	?	?	-4	0	16µM*
COc1ccc(C2C=C(c3ccccc3)Nc3nnnn32)cc1 (configuration not stated)	-5%	24%	·	-9	-20	-38%
CC(C)(C)OC(=O)NCCCCCNC(=O)c1nc[nH]c1C(=O)NCc1ccc(CNC(=O)OC(C)(C)C)cc1	?	20µM*	16µM*	29	47	-15%
CC[C@@]1(c2ccccc2OC)ON(c2ccccc2C(F)(F)F)C1=O	?	22µM*	·	6	16	14µM*
CCOC(=O)c1cccc(NC(=O)NCCc2c(C)nn(C)c2C)c1	1%	8%	i	2	·	17%
CCc1nnc(NC(=O)CN2CCN(Cc3cccc(F)c3)CC2)s1	-5%	3%	i	-14	-11	-1%
Cn1c2ccccc2c2c(C(=O)N3CCN(c4cccc(Cl)c4)CC3)cn(C3CCCCC3)c(=O)c21	?	·	·	2	·	-25%
CCOC(=O)c1sc(NC(=O)c2ccc(C)o2)nc1C	?	8%	i	-5	-9	5µM*
Cc1cccc(CNC(=O)c2sc(=O)n(Cc3c(C)cccc3C)c2C)c1	?	6%	i	-10	-90*	-6%
Cc1ccc(O)c(NC(=O)c2cccc(S(=O)(=O)N3CCCCC3)c2)c1	33%	5%	i	-4	0	-6%
CC1CN(S(=O)(=O)c2cccc(C(=O)OCc3cc(=O)oc4cc(O)ccc34)c2)CC(C)O1 (configuration not stated)	6%	-22%	i	-10	-56*	-76%

Screening results deposited in PubChem BioAssay by National Center for Advancing Translational Sciences (NCATS).
